{"source": "the supplement of paper PMC6555819", "data": [{"test_system": "VDR:RXRa (NR concentration 270 nM, RXRa partner concentration 90 nM)", "assay": "PBM binding z-score (relative to random genomic background probes); higher = stronger binding; sequences stand for … in GC…GCGATTGACAGCGTAGAATGAAGG", "protocol": "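Protein-binding microarray (Agilent 4x180K custom design, double-stranded 60-nt probes: 5' GC cap, 34-nt variable region, 24-nt constant primer region; full probe sequence given). Purified or IVT nuclear receptor:RXRα heterodimers (3:1 NR:RXRα, mostly 270:90 nM) or homodimers were incubated for 1 h in PBS with 2% milk and no ligand, then detected with Alexa488 antibodies. Fluorescence from o1-orientation probes (~5 replicates averaged) was converted to z-scores against 500 random hg19 background probes. Variable regions are seed direct-repeat (DR0–DR5) sites, all their single-nucleotide variants and half-site ablations.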", "values": [{"sequence": "CCAACTGGGGCATAAGGTTACCATAAGCCAGCCC", "PBM binding z-score": 0.316}, {"sequence": "TGAATGAGCTTATAAGATCAGGGAACGTTGCAAA", "PBM binding z-score": -0.361}, {"sequence": "GCTTGTAGATCAAGGTTAAGGAAGACTAAGCTAA", "PBM binding z-score": 0.00298}, {"sequence": "ATATGTAGGTTAGGTGGGGTCATTCAGACTAGGC", "PBM binding z-score": 6.5}, {"sequence": "TTACCATGGTGAGCTGAGGTCGTTGATCCAACTC", "PBM binding z-score": 1.57}, {"sequence": "CCTACTGGGCCAAAGGTCATTGAATCCAATGCTC", "PBM binding z-score": 4.86}, {"sequence": "CCTACTGGGCCAAAGGTCATTGATTCCAATGCTC", "PBM binding z-score": 4.75}, {"sequence": "GGAACGAGGGCATTCGACTTGATAGCATGGCGAT", "PBM binding z-score": 1.35}, {"sequence": "TAGCCTAGGTCATTGGGCCGGTATAGTACGCATC", "PBM binding z-score": 2.11}, {"sequence": "CGTCAAAGTTCAACTAAGGTAACGTAGAGCACGC", "PBM binding z-score": 4.59}, {"sequence": "ATCTCTAGGTACCCAAGTTCAGTGAATGCCGAAC", "PBM binding z-score": 2.1}, {"sequence": "CTCGAAAGGTCGTGCACAGGTGAGTATACCAAAC", "PBM binding z-score": 3.8}, {"sequence": "ATAAGTAGGTTATCGGGTCATTCAGTTTGCGCAT", "PBM binding z-score": 5.16}, {"sequence": "GCGAATGGGGCATCAGCAGGTTACCATAACTTAA", "PBM binding z-score": -0.212}, {"sequence": "GGAACGAGGGCATTAGAGTTGATAGCATGGCGAT", "PBM binding z-score": 2.83}, {"sequence": "AGTCAAGGTTCACTAGGTAACGTAAGATTCAGCT", "PBM binding z-score": 3.27}, {"sequence": "ATCTATAGGTAAAGTTCAGTGAAAGATCGATAGA", "PBM binding z-score": 1.65}, {"sequence": "ACAGACAGGGGATGAAGGTAACTCAGGCTATCAT", "PBM binding z-score": 0.0836}, {"sequence": "TTACCAATGTGAGCTGAGGTCGTTGATCCAACTC", "PBM binding z-score": 1.78}, {"sequence": "TCTGCTAGGTCAACTATGGTCAGCTAATCTGCTA", "PBM binding z-score": 2.12}, {"sequence": "CGAACTAGGTCAAGGACAGTGAGTCTCCGCACGC", "PBM binding z-score": 1.16}, {"sequence": "TGAATGAGGTTATAAGAACAGGGAACGTTGCAAA", "PBM binding z-score": 0.915}, {"sequence": "TCTGCTAGGTCACTTGGTCAGCTAACGAGCTGCC", "PBM binding z-score": 1.3}, {"sequence": "CCTGCTGGGTCAATGGTCAGCTAAAGCAGCTCGC", "PBM binding z-score": 0.85}, {"sequence": "CCGACTGGGGCAAGGTTATCATAACGCACAGCCA", "PBM binding z-score": 0.0882}, {"sequence": "CGAACGAGGGCATGAGTTGAAAGCAAATGCCGAT", "PBM binding z-score": 1.25}, {"sequence": "ATCGAGAGGTCGAAGGTGAGTATACCCACCCGAA", "PBM binding z-score": 2.42}, {"sequence": "TCTAGTTGGTCAACGGTCACACACTCGAAATGCG", "PBM binding z-score": 0.848}, {"sequence": "CCAACTAGGTCAAGGTCAAAGTCGGTTTGTGCCA", "PBM binding z-score": 5.14}, {"sequence": "AGAATGACGTTACCAAAGATCAGGGAAACGCTTG", "PBM binding z-score": -0.434}, {"sequence": "GATACAGGGTCAGCTAGAGGCGAGAGTATGGAAA", "PBM binding z-score": 2.6}, {"sequence": "TCTTGTCGATCAAGCAGGTTAAGAAAGCCTGAGT", "PBM binding z-score": 0.107}, {"sequence": "CCAGACAGGTGAAAGGTAACTCTGTCTGGTACGC", "PBM binding z-score": 0.668}, {"sequence": "ATCGAAAGGTCGAAGATGAGTATACCCACCCGAA", "PBM binding z-score": 2.36}, {"sequence": "GCGCCTGGGGCATCAGCAGGTTACCATAACTTAA", "PBM binding z-score": -0.28}, {"sequence": "AGAACGAGGGCACGCTGAGTTGAAAGCAGAGTAG", "PBM binding z-score": 2.29}, {"sequence": "ATATGTAGGGTACATCCGGGTCATTCAGGCTATG", "PBM binding z-score": 5.09}, {"sequence": "CAAACTAGGTCAAGAGGTCAAAGCCCGCTTCCCG", "PBM binding z-score": 5.9}, {"sequence": "TAGCCTAGGTCGTTGGGCCAGTATAGTACGCATC", "PBM binding z-score": 0.153}, {"sequence": "AGTCAAAGTTCACTAGGTAACGTATGATTCAGCT", "PBM binding z-score": 3.93}]}]}
